Reference: PubChem BioAssay (NCI)
About 83,000 compounds went through this panel and 20% of them were active in at least one assay; those are over-represented in the sample as a whole.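 Cell lines were cultured in 96-well plates, exposed to a single compound concentration, and assessed for percent growth 48 hours later.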 Active and inactive are the calls of the source. Rule for the calls: active = growth percent below 10; inactive = the rest.

How the values were obtained:
Assay in all cases: NCI-60 one-dose screen, 48 h (100 = growth as untreated, 0 = no growth, -100 = all killed)
Settings in all cases: 10 µM unless noted
NCI-H23 lung = system: NCI-H23 lung
NCI-H226 lung = system: NCI-H226 lung
NCI-H322M lung = system: NCI-H322M lung
HOP-62 NSCLC = system: HOP-62 NSCLC
NCI-H460 lung = system: NCI-H460 lung
NCI-H522 lung = system: NCI-H522 lung
A549/ATCC NSCLC = system: A549/ATCC NSCLC
786-0 renal = system: 786-0 renal
COLO 205 colon = system: COLO 205 colon
DU-145 prostate = system: DU-145 prostate
K-562 leukemia = system: K-562 leukemia
MALME-3M melanoma = system: MALME-3M melanoma
MDA-MB-231 breast = system: MDA-MB-231 breast
SF-268 CNS = system: SF-268 CNS
SF-295 CNS = system: SF-295 CNS
SF-539 CNS = system: SF-539 CNS
UACC-257 melanoma = system: UACC-257 melanoma
M14 melanoma = system: M14 melanoma
RXF 393 renal = system: RXF 393 renal
HOP-92 NSCLC = system: HOP-92 NSCLC

Measured: growth

N=c1ccc2nc3c(cc(N)c4ccccc43)oc-2c1
active: NCI-H23 lung -80.4% | NCI-H226 lung -61.3% | NCI-H322M lung -34.2% | HOP-62 NSCLC -97.7% | NCI-H460 lung -77.3% | NCI-H522 lung -70.1% | A549/ATCC NSCLC -44% | 786-0 renal -90.7% | COLO 205 colon -100% | DU-145 prostate -100% | K-562 leukemia -67.3% | MALME-3M melanoma -91.5% | MDA-MB-231 breast -52.8% | SF-268 CNS -59.2% | SF-295 CNS -69.8% | SF-539 CNS -98.9% | UACC-257 melanoma -91.5% | M14 melanoma -100%

CCCC(=O)N1CCCCC1CC (stereo not given)
inactive: NCI-H23 lung 111% | NCI-H226 lung 101% | NCI-H322M lung 127% | HOP-62 NSCLC 107% | NCI-H460 lung 97% | NCI-H522 lung 99.9% | A549/ATCC NSCLC 99.6% | 786-0 renal 104% | COLO 205 colon 116% | DU-145 prostate 106% | K-562 leukemia 87.5% | MALME-3M melanoma 118% | MDA-MB-231 breast 115% | RXF 393 renal 115% | SF-539 CNS 87.5% | UACC-257 melanoma 90.6% | M14 melanoma 114%

Cn1c(=O)c2c(ncn2CC(=O)Nc2ccc(S(N)(=O)=O)cc2)n(C)c1=O
inactive: NCI-H23 lung 104% | NCI-H226 lung 105% | NCI-H322M lung 107% | HOP-62 NSCLC 94.8% | NCI-H460 lung 108% | NCI-H522 lung 86.7% | A549/ATCC NSCLC 88.3% | 786-0 renal 94.9% | COLO 205 colon 105% | DU-145 prostate 107% | K-562 leukemia 97.4% | MALME-3M melanoma 118% | MDA-MB-231 breast 105% | RXF 393 renal 106% | SF-268 CNS 101% | SF-295 CNS 103% | SF-539 CNS 96.3% | M14 melanoma 97.1%

CCCCC[C@H]1CC=C2C(=O)C=C[C@@H]2CC=CCCCC(=O)O[C@@H](CCCCC)CC=C2C(=O)C=C[C@@H]2CC=CCCCC(=O)O[C@@H](CCCCC)CC=C2C(=O)C=C[C@@H]2CC=CCCCC(=O)O1
inactive: NCI-H322M lung 17.9% [8.75 µM] | DU-145 prostate 10.6% [8.75 µM] | SF-268 CNS 14.4% [8.75 µM]
active: NCI-H23 lung -16.4% [8.75 µM] | HOP-62 NSCLC -10.6% [8.75 µM] | NCI-H460 lung 0.981% [8.75 µM] | HOP-92 NSCLC -47.7% [8.75 µM] | NCI-H522 lung -48.5% [8.75 µM] | A549/ATCC NSCLC -29.7% [8.75 µM] | 786-0 renal -48.7% [8.75 µM] | COLO 205 colon -30.7% [8.75 µM] | K-562 leukemia 5.31% [8.75 µM] | MALME-3M melanoma -14.3% [8.75 µM] | MDA-MB-231 breast -37.2% [8.75 µM] | RXF 393 renal -65.4% [8.75 µM] | SF-295 CNS 2.07% [8.75 µM] | SF-539 CNS -8.63% [8.75 µM] | UACC-257 melanoma -3.87% [8.75 µM] | M14 melanoma -26.3% [8.75 µM]

Oc1ccc(Nc2ccccc2)cc1
inactive: NCI-H23 lung 86% | NCI-H226 lung 92.6% | NCI-H322M lung 77.7% | HOP-62 NSCLC 104% | NCI-H460 lung 92.5% | NCI-H522 lung 92.2% | A549/ATCC NSCLC 111% | 786-0 renal 97.8% | COLO 205 colon 109% | DU-145 prostate 94.6% | K-562 leukemia 79.6% | MALME-3M melanoma 70.7% | MDA-MB-231 breast 52.6% | SF-268 CNS 88.2% | SF-295 CNS 82% | SF-539 CNS 64.5% | UACC-257 melanoma 110% | M14 melanoma 104%

Fc1ccc(NCc2nnc(-c3ccc(Cl)cc3)o2)cc1
inactive: NCI-H23 lung 70.1% | NCI-H226 lung 71.8% | NCI-H322M lung 82.5% | HOP-62 NSCLC 84.6% | NCI-H460 lung 83.7% | NCI-H522 lung 56.5% | A549/ATCC NSCLC 66.1% | 786-0 renal 87.8% | COLO 205 colon 90% | DU-145 prostate 95.5% | K-562 leukemia 53.8% | MALME-3M melanoma 93.8% | MDA-MB-231 breast 55.6% | RXF 393 renal 84.8% | SF-268 CNS 77.9% | SF-295 CNS 77.9% | SF-539 CNS 90.6% | UACC-257 melanoma 68.4% | M14 melanoma 77.9%

c1ccc(C2Cc3ccccc3C2=NC2CCCCC2)cc1 (stereo not given)
inactive: NCI-H23 lung 98.1% | NCI-H226 lung 100% | NCI-H322M lung 102% | HOP-62 NSCLC 113% | NCI-H460 lung 116% | NCI-H522 lung 88.8% | A549/ATCC NSCLC 103% | 786-0 renal 97.5% | COLO 205 colon 115% | DU-145 prostate 115% | K-562 leukemia 99.6% | MALME-3M melanoma 116% | MDA-MB-231 breast 97.2% | RXF 393 renal 110% | SF-268 CNS 102% | SF-539 CNS 89.3% | UACC-257 melanoma 110% | M14 melanoma 91.7%

CN1CCN(c2nc(-c3cccc4ccccc34)nc3sc4c(c23)CCCCCC4)CC1
inactive: NCI-H23 lung 92.2% | NCI-H226 lung 74.4% | NCI-H322M lung 104% | HOP-62 NSCLC 75.4% | NCI-H460 lung 91.4% | NCI-H522 lung 88.7% | A549/ATCC NSCLC 95.5% | 786-0 renal 87.7% | COLO 205 colon 91.7% | DU-145 prostate 102% | K-562 leukemia 85.3% | MALME-3M melanoma 81.3% | MDA-MB-231 breast 61.8% | RXF 393 renal 60.9% | SF-268 CNS 82% | SF-539 CNS 86% | UACC-257 melanoma 94.4% | M14 melanoma 93.2%
